Assay results published in PubChem BioAssay AID1159580 (chemical genetic matrix, 2015).
About 2,000 (36%) of roughly 5,500 compounds were called active. Another 18% or so got no clear call; they are omitted. No stated cut-off is given here; in the data, active means normalized growth mostly below about 0.91 (no sharp cut-off); inconclusive means no clear call, values can overlap the other calls; inactive means mostly above about 0.92. The list shows a part of the results.

Experiment: chemical genetic growth profiling, strain panel (AID 1159580);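 further: tested at 20 µM; growth read once vehicle control cultures reached saturation at 30 °C; 1 = growth at the plate median or of vehicle wells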
Details: growth OD

Measured: normalized growth

COc1ccc(-c2coc3c(OC)c(O)ccc3c2=O)cc1
active: S. cerevisiae deletion strains, locus YDL134C, strain PPH21, stronger effect = lower value 0.888 | S. cerevisiae deletion strains, locus YDR162C, strain NBP2, stronger effect = lower value 0.792 | S. cerevisiae deletion strains, locus YGL086W, strain mad1, stronger effect = lower value 0.929 | S. cerevisiae deletion strains, locus YKR001C, strain vps1, stronger effect = lower value 0.896 | S. cerevisiae deletion strains, locus YLR418C, strain cdc73, stronger effect = lower value 0.808 | S. cerevisiae deletion strains, locus YNL307C, strain MCK1, stronger effect = lower value 0.896
inactive: S. cerevisiae deletion strains, locus YBR021W, strain FUR4, stronger effect = lower value 0.951 | S. cerevisiae deletion strains, locus YBR229C, strain ROT2, stronger effect = lower value 0.92 | S. cerevisiae deletion strains, locus YCL029C, strain bik1, stronger effect = lower value 0.97 | S. cerevisiae deletion strains, locus YDL035C, strain GPR1, stronger effect = lower value 0.935 | S. cerevisiae deletion strains, locus YDL074C, strain BRE1, stronger effect = lower value 0.9 | S. cerevisiae deletion strains, locus YDL101C, strain DUN1, stronger effect = lower value 0.928 | S. cerevisiae deletion strains, locus YDL185W, strain tfp1, stronger effect = lower value 0.949 | S. cerevisiae deletion strains, locus YDL192W, strain arf1, stronger effect = lower value 0.931 | S. cerevisiae deletion strains, locus YDR101C, strain arx1, stronger effect = lower value 0.944 | S. cerevisiae deletion strains, locus YDR318W, strain mcm21, stronger effect = lower value 0.951 | S. cerevisiae deletion strains, locus YDR388W, stronger effect = lower value 0.965 | S. cerevisiae deletion strains, locus YDR502C, strain sam2, stronger effect = lower value 0.953 | S. cerevisiae deletion strains, locus YEL061C, strain CIN8, stronger effect = lower value 0.958 | S. cerevisiae deletion strains, locus YER110C, stronger effect = lower value 0.953 | S. cerevisiae deletion strains, locus YER155C, strain BEM2, stronger effect = lower value 0.997 | S. cerevisiae deletion strains, locus YER167W, strain BCK2, stronger effect = lower value 0.956 | S. cerevisiae deletion strains, locus YGL078C, strain dbp3, stronger effect = lower value 0.961 | S. cerevisiae deletion strains, locus YGL248W, strain PDE1, stronger effect = lower value 0.927 | S. cerevisiae deletion strains, locus YGR135W, strain pre9, stronger effect = lower value 0.931 | S. cerevisiae deletion strains, locus YGR252W, strain gcn5, stronger effect = lower value 0.826 | S. cerevisiae deletion strains, locus YHR030C, strain SLT2, stronger effect = lower value 0.976 | S. cerevisiae deletion strains, locus YHR079C, strain IRE1 (second series), stronger effect = lower value 0.946 | S. cerevisiae deletion strains, locus YHR094C, strain hxt1, stronger effect = lower value 0.952 | S. cerevisiae deletion strains, locus YHR129C, strain ARP1, stronger effect = lower value 0.96 | S. cerevisiae deletion strains, locus YHR200W, strain rpn10, stronger effect = lower value 0.936 | S. cerevisiae deletion strains, locus YIL066C, strain RNR3, stronger effect = lower value 0.882 | S. cerevisiae deletion strains, locus YIL073C, strain SPO22, stronger effect = lower value 0.884 | S. cerevisiae deletion strains, locus YIL125W, strain kgd1, stronger effect = lower value 0.967 | S. cerevisiae deletion strains, locus YIR030C, strain dcg1, stronger effect = lower value 0.962 | S. cerevisiae deletion strains, locus YJL095W, strain BCK1, stronger effect = lower value 0.813 | S. cerevisiae deletion strains, locus YJL134W, strain LCB3, stronger effect = lower value 0.968 | S. cerevisiae deletion strains, locus YJL168C, strain set2, stronger effect = lower value 0.963 | S. cerevisiae deletion strains, locus YJL187C, strain SWE1 (second series), stronger effect = lower value 0.916 | S. cerevisiae deletion strains, locus YJR043C, strain POL32, stronger effect = lower value 0.914 | S. cerevisiae deletion strains, locus YKL009W, strain mrt4, stronger effect = lower value 0.928 | S. cerevisiae deletion strains, locus YKL068W, stronger effect = lower value 0.946 | S. cerevisiae deletion strains, locus YKL085W, strain MDH1 (second series), stronger effect = lower value 0.944 | S. cerevisiae deletion strains, locus YKL085W, strain MDH1, stronger effect = lower value 0.944 | S. cerevisiae deletion strains, locus YKL190W, strain CNB1, stronger effect = lower value 0.958 | S. cerevisiae deletion strains, locus YLR039C, strain RIC1, stronger effect = lower value 0.861 | S. cerevisiae deletion strains, locus YLR058C, strain SHM2, stronger effect = lower value 0.931 | S. cerevisiae deletion strains, locus YLR102C, strain apc9, stronger effect = lower value 0.965 | S. cerevisiae deletion strains, locus YLR262C, strain YPT6, stronger effect = lower value 0.86 | S. cerevisiae deletion strains, locus YLR268W, strain sec22, stronger effect = lower value 0.942 | S. cerevisiae deletion strains, locus YLR330W, strain CHS5, stronger effect = lower value 0.953 | S. cerevisiae deletion strains, locus YLR342W, strain FKS1 (second series), stronger effect = lower value 0.86 | S. cerevisiae deletion strains, locus YLR371W, strain rom2, stronger effect = lower value 0.969 | S. cerevisiae deletion strains, locus YML016C, strain PPZ1, stronger effect = lower value 0.963 | S. cerevisiae deletion strains, locus YML032C, strain rad52, stronger effect = lower value 0.958 | S. cerevisiae deletion strains, locus YML124C, strain tub3, stronger effect = lower value 0.952 | S. cerevisiae deletion strains, locus YMR078C, strain ctf18, stronger effect = lower value 0.95 | S. cerevisiae deletion strains, locus YMR223W, strain ubp8, stronger effect = lower value 0.943 | S. cerevisiae deletion strains, locus YMR307W, strain GAS1, stronger effect = lower value 0.769 | S. cerevisiae deletion strains, locus YNL067W, strain RPL9B, stronger effect = lower value 0.918 | S. cerevisiae deletion strains, locus YNL233W, strain BNI4, stronger effect = lower value 0.892 | S. cerevisiae deletion strains, locus YNL250W, strain rad50, stronger effect = lower value 0.968 | S. cerevisiae deletion strains, locus YNL271C, strain bni1, stronger effect = lower value 0.945 | S. cerevisiae deletion strains, locus YNL298W, strain CLA4, stronger effect = lower value 0.94 | S. cerevisiae deletion strains, locus YNR052C, strain pop2, stronger effect = lower value 0.964 | S. cerevisiae deletion strains, locus YOL006C, strain TOP1, stronger effect = lower value 0.742 | S. cerevisiae deletion strains, locus YOL012C, strain htz1 0.945 | S. cerevisiae deletion strains, locus YOL147C, strain pex11, stronger effect = lower value 0.966 | S. cerevisiae deletion strains, locus YOR061W, strain CKA2, stronger effect = lower value 0.933 | S. cerevisiae deletion strains, locus YOR069W, strain VPS5, stronger effect = lower value 0.969 | S. cerevisiae deletion strains, locus YOR136W, strain idh2, stronger effect = lower value 0.98 | S. cerevisiae deletion strains, locus YOR144C, strain elg1, stronger effect = lower value 0.966 | S. cerevisiae deletion strains, locus YOR184W, strain ser1, stronger effect = lower value 0.876 | S. cerevisiae deletion strains, locus YOR316C, strain cot1, stronger effect = lower value 0.961 | S. cerevisiae deletion strains, locus YPL055C, strain LGE1, stronger effect = lower value 0.86 | S. cerevisiae deletion strains, locus YPR119W, strain clb2, stronger effect = lower value 0.977 | S. cerevisiae deletion strains, locus YPR141C, strain kar3, stronger effect = lower value 0.955 | S. cerevisiae deletion strains, locus YPR163C, strain tif3, stronger effect = lower value 0.931 | S. cerevisiae deletion strains, locus YPR167C, strain met16, stronger effect = lower value 0.954 | S. cerevisiae deletion strains, strain wtn01, stronger effect = lower value 0.962 | S. cerevisiae strains, strain wild type, stronger effect = lower value 0.95
